In the library only some 19% were active in any assay of this set; here they are far more common.
TDP1 cell CPT: qHTS for Inhibitors of human tyrosyl-DNA phosphodiesterase 1 (TDP1): qHTS in cells in presence of CPT; chicken DT40 Tdp1-/-;hTDP1 cells + 20 nM CPT, ATP luminescence, 48 h; Potency, µM (titrated, usually from 46.2 µM), hits mostly inhibitors; 420,000 tested, 12% active; note: nearly all actives have a fitted effect of over 55% in size
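Chicken DT40 Tdp1-/- cells complemented with human TDP1, 400 cells/well, exposed to compounds plus 20 nM camptothecin for at least 48 h at 37 C; viability read as ATP content by CellTiter-Glo luminescence.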
KB-V1 MDR tox: qHTS assay for MDR1-selective chemotherapeutics: Primary screen using the drug-selected MDR subline cells KB-V1; KB-V1 MDR cells viability, CellTiter-Glo, 72 h; 400,000 tested, 3.4% active; Potency, µM (highest dose often 46.1 µM), most hits filed as cytotoxic; note: nearly all actives have a fitted effect of over 60% in size
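KB-V1 cells (P-gp-expressing MDR subline of KB-3-1) in phenol-red-free DMEM with 10% FBS were exposed to library compounds over a concentration series for 72 h at 37 degrees C. Viability read by CellTiter-Glo luminescence; concentration-effect curves fitted after normalization.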
DT40 TDP1 no CPT: qHTS for Inhibitors of human tyrosyl-DNA phosphodiesterase 1 (TDP1): qHTS in cells in absence of CPT. DT40 Tdp1-/- hTDP1 cells, no CPT, ATP luminescence, 48 h. Potency, µM (top dose mostly 46.2 µM), most hits filed as inhibitors. 420,000 tested, 15% active; note: nearly all actives have a fitted effect of over 55% in size
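Stably hTDP1-transfected Tdp1-null chicken DT40 cells were treated with library compounds minus camptothecin and grown for at least 48 hr at 37 °C, after which cellular ATP was quantified by luminescence.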
KB-3-1 tox: qHTS assay for MDR1-selective chemotherapeutics: Primary screen using the parental adenocarcinoma cell KB-3-1 | 400,000 tested, 1.4% active | AID 1347075, 2019 | KB-3-1 viability, CellTiter-Glo ATP luminescence, 72 h | Potency, µM (top dose mostly 46.1 µM), most hits filed as cytotoxic; note: nearly all actives have a fitted effect of over 60% in size
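Cytotoxicity measured as CellTiter-Glo luminescence after 72 h at 37 C. Compound titrations were pinned onto drug-naive KB-3-1 parental adenocarcinoma cells grown in DMEM with 10% FBS, and normalized data fitted to concentration-response curves.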
HT1080 IDH1KD tx: qHTS for induction of synthetic lethality in tumor cells producing 2HG: qHTS for the HT-1080-IDH1KD cell line | HT-1080 IDH1 knockdown viability, ATP luminescence, 48 h | Potency, µM (titrated, usually from 46.1 µM), actives largely listed as cytotoxic | 360,000 tested, 2% active | AID 686971, 2013
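% activity derives from luminescence (CellTiter-Glo), normalised to DMSO and no-cell wells. HT-1080-IDH1KD cells, 750/well, had 48 h compound exposure at 37 °C.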
HT1080NT lethal: qHTS for induction of synthetic lethality in tumor cells producing 2HG: qHTS for the HT-1080-NT fibrosarcoma cell line | 360,000 tested, 1.6% active | HT-1080-NT fibrosarcoma viability, CellTiter-Glo ATP luminescence, 48 h | Potency, µM (doses to about 46.1 µM), actives largely listed as cytotoxic | AID 686970, 2013;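 note: NT is the 2HG producing partner of a matched IDH1 knockdown line; nearly all actives have a fitted effect of over 55% in size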
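Read-out is CellTiter-Glo luminescence after 10 minutes at room temperature, following 48 hours' compound treatment of HT-1080-NT cells (750 cells/well, RPMI, 5% FBS, 37 degrees C).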
Numbers stand for hits; n = inactive; u = inconclusive; x = not tested or not shown; [ ] = remark or other dose. Calls come from the whole dose curve; as a rule, active = well fitted curve in the direction sought with a large enough effect; inconclusive = small, poorly fitted or top-dose-only effect, or another doubt; inactive = no such curve, though single readings can be large; an effect the other way counts as inactive or inconclusive.

SMILES	TDP1 cell CPT	KB-V1 MDR tox	DT40 TDP1 no CPT	KB-3-1 tox	HT1080 IDH1KD tx	HT1080NT lethal
CCC(=O)Nc1cccc(-c2ccc(N3CCC(C)CC3)nn2)c1	u	n	23µM	u	n	n
Cc1nc2c(n1C1CCCCC1)C(=O)c1ccccc1C2=O	21µM	u	15µM	n	n	n
Cc1cc(C)cc(SCc2noc(C(=O)NCCN(C)C)c2C(=O)NCCN(C)C)c1	u	n	15µM	u	u	18µM
COc1ccccc1CNC(=O)CCC1N=C2c3ccccc3N=C(SCC(=O)NCCc3ccccc3)N2C1=O (configuration not stated)	n	n	n	n	x	x
CS(=O)(=O)Nc1cccc(NC(=O)C2Cc3c(-c4ccccc4)ccnc3O2)c1 (configuration not stated)	10.3µM	n	7.31µM	16.4µM	u	2.31µM
CN(C)CCCn1c(SCC(=O)N2c3ccccc3Sc3ccccc32)nc2ccccc2c1=O	u	u	23.1µM	u	u	18.4µM
O=C(Nc1ccc2c(c1)OCO2)c1cc(C2CCCCN2C(=O)c2ccc(Cl)cc2)on1 (configuration not stated)	21µM	n	21µM	n	n	n
COc1cc(-c2nc(Cn3nnc(C(=O)Nc4cc(C)cc(C)c4)c3C)c(C)o2)cc(OC)c1OC	u	n	11.6µM	n	x	x
Cc1ccc(CN2CCN(C(=O)c3ccco3)CC2)cc1	n	n	n	n	n	n
COC(=O)c1c(S(N)(=O)=O)c2ccccc2n1C	n	n	n	n	n	n
CCOC(=O)N/N=C/c1cc(C)n(-c2ccccc2)c1C	n	n	u	n	n	n
COc1ccccc1N1CCN(C(=O)C2CCCCN2S(=O)(=O)c2ccc(C)cc2)CC1 (configuration not stated)	18.4µM	n	u	n	n	n
CC1CCc2nn(CC(=O)NCc3ccco3)cc2C1 (configuration not stated)	21µM	n	u	n	n	n
COc1ccc(NC(=O)Nc2ccc(C)cc2OC(F)F)cc1OC	u	n	20.6µM	n	n	n
CC(C)(C)C(=O)[C@@H]1[C@@H]2C(=O)N(c3ccc4c(c3)OCCO4)C(=O)[C@@H]2C2c3ccccc3C=CN21 (some centres not stated)	u	n	23µM	n	n	n
CC(C)C(=O)NC(=S)Nc1ccc(S(=O)(=O)NC(C)(C)C)cc1	u	n	u	n	n	n
C[C@H](CO)N1C[C@H](C)[C@@H](CN(C)C(=O)Nc2ccccc2)Oc2ccc(NC(=O)Cn3cnnn3)cc2C1=O	n	n	n	n	n	n
O=C(Cc1cccs1)Nc1ccccc1F	n	n	n	n	n	n
CCn1c(N2CCN(C(=S)NCC(C)C)CC2)nc2ccccc21	u	10µM	n	n	n	n
COc1ccc2[nH]cc(CCNc3cc(-c4cccnc4)ncn3)c2c1	u	x	n	x	x	x
CCOC(=O)COc1nc2c(c(-c3ccco3)c1C#N)CCc1ccccc1-2	n	n	n	n	n	n
CCC(C)c1ccc(O)c(NC(=O)c2cccnc2)c1 (configuration not stated)	u	n	u	n	n	n
CCOc1cc(/C=C(\C#N)c2[nH]nc(N)c2C#N)ccc1O	u	u	10.3µM	n	n	n
O=C(COC(=O)/C=C/c1ccc(Cl)cc1)Nc1cccc(S(=O)(=O)NC2=NCCCCC2)c1	u	n	n	n	n	n
Cc1cc(C)cc(N2C(=O)CN(Cc3sccc3C)C2=S)c1	n	n	n	n	n	n
SMILES	TDP1 cell CPT	KB-V1 MDR tox	DT40 TDP1 no CPT	KB-3-1 tox	HT1080 IDH1KD tx	HT1080NT lethal
Cc1ccc(-c2nnc(NC(=O)Cc3ccc(F)cc3)o2)c(C)c1	10µM	n	12µM	u	n	n
O=C(Cc1ccc(-c2ccccc2)cc1)NCc1ccccc1	0.52µM	0.29µM	0.46µM	0.082µM	u	u
COc1cccc(CN2CC(C(=O)NCc3ccc(C)o3)CCC2=O)c1 (configuration not stated)	n	n	n	n	n	n
Cc1ccsc1C1Cc2c(C(=O)NCc3cccnc3)c(=O)cc(C)n2-c2ccccc2S1 (configuration not stated)	n[9.04 µM]	x	n	x	x	x
CCn1c(C(=O)NCc2ccccc2)cc2sc(Cl)cc21	u	n	u	n	x	x
CCOC(=O)c1cn2nc(Oc3cccc(C(F)(F)F)c3)ccc2n1	n	n	u	n	n	n
COc1ccc(Cl)cc1N/C(N)=N/c1nc(C)cc(C)n1	n	n	n	n	n	n
CCOc1ccccc1NC(=O)C(c1ccccc1)N1CCN(CC(=O)N2CCOCC2)CC1 (configuration not stated)	23µM	u	n	n	n	n[9.24 µM]
COc1ccc2c(c1)c1c(c(=O)n(-c3cccc(C)c3)c(=O)n1CC(=O)N1CCCC1)n2C	u	n	u	n	x	x
Cc1cccc(C)c1NC(=O)[C@@]1(CC(=O)O)CC(/C=C/c2ccccc2)=NO1	n	n	n	n	n	n
